The list is not random: actives were taken first. Their share in the collection is about 2.4%.
HSF1 inhib – HSF1 inhibition; NIH3T3-HGL HSE-luciferase, MG132-induced, luminescence 8 h; active compounds read low; activity change, negative = inhibition, % at 7.5 µM (by protocol); 300,000 tested, 0.77% active;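 active = more than half of replicate wells show activity change below -50%, luminescence cut by over half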;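 note: luciferase reports HSF-1 transcriptional activity via heat shock element; 0% = median of DMSO wells and -100% = zero luminescence signal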
HSP90 refold inh – blocks HSP90-mediated luciferase refolding in reticulocyte lysate; Rabbit reticulocyte lysate, luciferase refolding luminescence, 3 h; inhibition, % at 5.6 µM; 290,000 tested, 0.91% active; AID 1789;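 active = inhibition above the screen-wide mean plus 3 SD, computed separately per campaign, cut at about 16% in these data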;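 note: 0% = DMSO wells and 100% = 60 µM geldanamycin wells; inhibitors lower the luminescence because luciferase stays unfolded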
STAT3 inh – STAT3 signaling inhibition; U3A cells, IL-6 STAT3-luciferase reporter, luminescence; host cell line lacks STAT1; inhibition, % at 5.5 µM; 190,000 tested, 0.89% active;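 active = inhibition above the mean inhibition across all screened compounds plus 3 SD, cut at about 44% in these data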;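 note: 0% = DMSO only wells and 100% = 100 µM nifuroxazide control wells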
PPC-1+TRAIL kill – PPC-1 cancer cell killing with TRAIL present | cell killing (% activity), % at 4 µM or 5 µM | PPC-1 cells + TRAIL, ATPLite viability luminescence | 220,000 tested, 0.41% active;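 active = cell killing above 50% in the first pass at 4 µM, then a duplicate retest at 5 µM averaging 50% or more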;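 note: plate controls were cells with TRAIL plus DMSO for no effect and medium-only wells lacking cells for full effect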
TRAIL sens C8 – caspase-8 TRAIL sensitization; inhibition (viability loss, TRAIL sensitization), % at 10 µM; AID 624354; 360,000 tested, 1% active; NB7+C8 cells + TRAIL, ATPlite viability luminescence;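 active = compounds causing at least 50% loss of cell viability in the single-dose screen, relative to plate controls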
STAT1 inh – inhibitors of IFN-gamma induced STAT1 signaling; NIH 3T3 STAT1-luciferase reporter, luminescence; inhibition, % at 5.5 µM; 200,000 tested, 0.35% active; AID 920;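 active = inhibition above a set limit, the mean inhibition across all tested compounds plus 3 SD, cut at about 34% in these data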;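 note: 0% = IFN-gamma with DMSO and 100% = IFN-gamma with 300 µM nifuroxazide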
PPC1 cytotox – PPC-1 cell cytotoxicity. AID 1447. PPC-1 viability, ATPlite luminescence, overnight. cytotoxicity, % at 5 µM. shares compounds with PPC-1+TRAIL kill. 1,200 tested, 50% active;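 active = reconfirmed compounds whose average cytotoxicity reaches 50% or more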;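 note: 0% = DMSO-treated cells and 100% = wells holding medium but no cells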
An asterisk follows results filed as active.

How did CC(C)(C)S(=O)N1Cc2cc(CO)ccc2[C@H]1CCO (stereo not given in full) do in these assays?
TRAIL sens C8: 4.3

What do the screens show for `C=CS(=O)(=O)N(Cc1ccccc1Br)[C@H](CO)CC(C)C`?
TRAIL sens C8: -6.0

Results for C(=N\Nc1nn[nH]n1)/c1ccccc1 ?
HSF1 inhib: -8.3; HSP90 refold inh: 4.8; STAT3 inh: -0.6; PPC-1+TRAIL kill: -5.0; TRAIL sens C8: 7.3; STAT1 inh: -3.5

How did Cc1ccccc1-c1cc2nc(NCCN3CCCC3)n(C)c(=O)c2s1 do in these assays?
TRAIL sens C8: 5.7

What do the screens show for `CSc1nc(C)cc(SCC(=O)Nc2ccccc2)n1`?
HSF1 inhib: 1.2; HSP90 refold inh: 3.9; STAT3 inh: 14.5; PPC-1+TRAIL kill: -8.4; TRAIL sens C8: -1.8; STAT1 inh: 12.3; PPC1 cytotox: -14.0

How did CCc1nc(CN2CCCC(C(=O)c3ccc4c5c(cccc35)CC4)C2)c(C)[nH]1 (stereo not given) do in these assays?
HSF1 inhib: -2.6; HSP90 refold inh: 2.2; STAT3 inh: 14.0; PPC-1+TRAIL kill: 12.9; TRAIL sens C8: 17.9; STAT1 inh: 4.3; PPC1 cytotox: 17.2

How did N/C(=N\OC(=O)c1ccc2c(c1)OCO2)c1cccnc1 do in these assays?
HSF1 inhib: 0.6; HSP90 refold inh: 2.0; STAT3 inh: 12.4; PPC-1+TRAIL kill: 74.2*; TRAIL sens C8: 82.4*; STAT1 inh: 12.4; PPC1 cytotox: 73.6*

Results for COC(=O)c1sc2nc(C)cc(C)c2c1N ?
HSF1 inhib: -0.7; HSP90 refold inh: 0.0; STAT3 inh: 20.4; PPC-1+TRAIL kill: 34.0; TRAIL sens C8: 0.3; STAT1 inh: -17.6

What do the screens show for `Cc1nc2c(OCCOc3ccc(F)cc3)cccn2c1N(C)C(=O)CCC1CCCC1`?
TRAIL sens C8: 10.4

How did O=C(c1cccc(OCc2ccccc2)c1)N1CCOCC1 do in these assays?
HSF1 inhib: 7.8; HSP90 refold inh: -1.1; STAT3 inh: 2.5; PPC-1+TRAIL kill: 3.8; TRAIL sens C8: -6.7; STAT1 inh: -7.9

Results for COc1ccc(-c2cc(C#N)nc(Cl)n2)cc1 ?
HSF1 inhib: -3.9; HSP90 refold inh: 3.6; PPC-1+TRAIL kill: 22.1; TRAIL sens C8: 20.9; PPC1 cytotox: 18.7

Results for Cc1cccc(NC(=O)c2cnc3ccccn3c2=O)c1 ?
HSP90 refold inh: -1.5; STAT3 inh: 31.6; PPC-1+TRAIL kill: 60.2*; TRAIL sens C8: 70.0*; STAT1 inh: -21.4; PPC1 cytotox: 59.4*

How did N#CC(c1cccc([N+](=O)[O-])c1)C(CC(=O)c1ccccc1)c1ccccc1 (stereo not given) do in these assays?
TRAIL sens C8: 12.3

How did Cc1ccc(-c2cc(C(=O)N/N=C\c3cnn(C)c3C)c3ccccc3n2)cc1C do in these assays?
HSF1 inhib: -2.4; HSP90 refold inh: 1.1; STAT3 inh: -14.7; PPC-1+TRAIL kill: 52.9*; TRAIL sens C8: 45.7; STAT1 inh: -5.8; PPC1 cytotox: 45.3

What do the screens show for `O=C(Nc1ccc(F)cc1)C(c1cccc(F)c1)N1CCN(c2ccncc2)CC1` (stereo not given)?
TRAIL sens C8: 3.4

Results for O=C(Nc1ccc(-c2cn3ccsc3n2)cc1)C1CC1 ?
HSF1 inhib: 21.8; HSP90 refold inh: 0.7; STAT3 inh: 22.7; PPC-1+TRAIL kill: 61.3*; TRAIL sens C8: 68.8*; STAT1 inh: -12.2; PPC1 cytotox: 64.3*

Results for COc1ccc(-c2nsc3c(N4CCN(S(=O)(=O)c5ccccc5)CC4)ncnc23)cc1 ?
PPC-1+TRAIL kill: -8.0

Results for CCCc1nc(SCC(=O)Nc2nccs2)c2ccccc2n1 ?
HSF1 inhib: 24.8; HSP90 refold inh: 1.7; TRAIL sens C8: -6.3

Results for COCCC(=O)N1CCOCC1c1cc(C(=O)NCc2ccccc2)no1 (stereo not given) ?
TRAIL sens C8: -4.5

Results for O=c1cc(-c2ccccc2)[nH]c2nc3ccccc3n12 ?
HSF1 inhib: 23.3; HSP90 refold inh: 8.5; STAT3 inh: 35.7; PPC-1+TRAIL kill: 69.9*; TRAIL sens C8: 84.4*; STAT1 inh: 6.2; PPC1 cytotox: 64.7*

Results for c1ccc(-c2noc(-c3ccno3)n2)nc1 ?
HSF1 inhib: 5.2; HSP90 refold inh: -1.6; PPC-1+TRAIL kill: 15.0; TRAIL sens C8: 4.6

How did Cc1ccc(C(=O)Nc2nc3c(s2)CCCC3)o1 do in these assays?
HSF1 inhib: 25.1; HSP90 refold inh: 5.8; STAT3 inh: 25.6; PPC-1+TRAIL kill: 52.1*; TRAIL sens C8: 65.5*; STAT1 inh: -37.1; PPC1 cytotox: 53.0*

How did c1ccc(-c2cn3ccccc3n2)cc1 do in these assays?
TRAIL sens C8: 43.3

What do the screens show for `O=C(CN1CCCC1c1cccs1)Nc1cc(S(=O)(=O)N2CCCCC2)ccc1Cl` (stereo not given)?
TRAIL sens C8: 21.7

How did COC(=O)[C@]12CCCCC=C1N(Cc1ccccc1)C(=O)[C@H](CC(=O)NCc1cccc(C(F)(F)F)c1)C2 do in these assays?
TRAIL sens C8: -18.8

Results for CCCCC(=O)N(C)c1c(CC)nc2c(OCC(=O)C(C)(C)C)cccn12 ?
TRAIL sens C8: -6.5

What do the screens show for `CC(C)NC(=O)Cn1nnc(-c2ccccc2)c1COc1ccc2ccccc2c1`?
TRAIL sens C8: -1.9

Results for Cc1ccc(N/C(N)=N/c2nc(C)cc(N3CCCCC3)n2)c(C)c1 ?
HSP90 refold inh: -0.6; STAT3 inh: 40.6; PPC-1+TRAIL kill: 20.4; TRAIL sens C8: 39.7; STAT1 inh: 35.9*; PPC1 cytotox: 21.6

Results for Cc1nc2cc(Nc3nnc(-c4ccccc4)c4ccccc34)ccc2n1C ?
HSP90 refold inh: 5.3; STAT3 inh: 12.2; PPC-1+TRAIL kill: 70.8*; TRAIL sens C8: 75.4*; STAT1 inh: -27.2; PPC1 cytotox: 70.5*

Results for COc1ccc(-c2cc(=Nc3ccc(C(=O)O)cc3)c3cc(C)ccc3o2)cc1 ?
HSF1 inhib: 20.2; HSP90 refold inh: 2.1; STAT3 inh: 18.0; PPC-1+TRAIL kill: 12.2; TRAIL sens C8: 46.5; STAT1 inh: -20.4; PPC1 cytotox: 17.0
